Assay outcomes deposited in PubChem BioAssay by several laboratories.
A selection: hits, their analogues and other compounds. The true share with any hit is near 9.6%.
INS promoter inh: inhibitors of insulin promoter-driven GFP, primary screen, imaging, TRM-6 cells (human fetal islet line), eGFP reporter, cell count | inhibition, % at 2 µM | hit rate 0.9% among 130,000 | AID 1273, 2008 | reporter expression induced with tamoxifen;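 active = inhibition above the mean plus 3 SD, with well images judged a real hit on visual review, cut at about 60% in these data, passing the limit was not always enough; inconclusive = inhibition over the cutoff but images rejected on review; inactive = inhibition not above the cutoff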
HCT116 PTEN-null: growth suppression of PTEN-null HCT116, primary screen, cell-based, CellTiter-Glo; HCT116 PTEN-null viability, 60 h; stronger effect = lower value; viability, % at 10 µM; hit rate 1.2% among 140,000;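 active = viability at or below a set limit, 4 SD under the median of all tested compounds, cut at about 3.7% in these data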;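 note: PTEN knockout HCT116 line with beta catenin targeted HCT116 as companion control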
L major viab: Leishmania major promastigote growth inhibition, primary screen | Leishmania major promastigotes, resazurin fluorescence viability | inhibition, % at 10 µM | hit rate 9% among 200,000 | AID 1063, 2008; in the data active = inhibition above about 50%;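 note: promastigotes grown with compound for 44 hours at 28 °C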
bCat KO growth: primary screen for growth suppressors in beta-catenin knockout HCT116 cells (colon tumor, human) | HCT116 beta-catenin knockout viability, CellTiter-Glo, 60 h; stronger effect = lower value | viability, % at 10 µM | hit rate 1.5% among 140,000 | AID 818, 2007;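 active = viability at or under a set limit, the compound median less 4 SD, cut at about 6% in these data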;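 note: 0% = Hyamine 1622 control at 20 µM and 100% = untreated cell control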
Autophagy HCS: autophagy modulators in MEF cells, primary screen, imaging, high-content, MEF GFP-LC3 | AID 463193, 2010 | MEF GFP-LC3 puncta imaging; test concentration mostly 10 µM | hit rate 0.98% among 190,000 | calls only at 10 µM (by protocol);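 active = percentage of spot-positive cells more than 3 SD above its plate mean, without a fluorescence outlier flag or 80% toxicity; inconclusive = no clear call, values can overlap the other calls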;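 note: spot-positive cell cutoff set from DMSO-treated cells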
Ins promoter up: insulin promoter activators in MIN6 cells, imaging, high-content screening, mouse beta cells; z-score at 5 µM; AID 1625, 2009; MIN6 insulin promoter-GFP reporter; stronger effect = higher value; hit rate 0.3% among 190,000;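 active = z-score above 3 at 5 µM with at least 500 cells counted in the well; inconclusive = wells under 500 cells, flagged as cytotoxic or low count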
The depositor's hits bear a star; i = inactive; ? = inconclusive; / = not tested or not shown; + = active, no number.

SMILES	INS promoter inh	HCT116 PTEN-null	L major viab	bCat KO growth	Autophagy HCS	Ins promoter up
CCCCn1nnc(NC(=O)c2ccc(-c3cccc([N+](=O)[O-])c3)o2)n1	/	/	55.6*	/	i	0.24
CN1CCC(N(C)CC(O)c2ccccc2)CC1 (centres undefined)	-38.1	/	-5.7	/	i	-0.4
Cc1cc(OCCn2ccnc2)ccc1C(C)C	-7.9	98.0	97.2*	78.4	i	0.07
Cc1c(C#N)c(N=CN(C)C)c(C(=O)c2ccc(Br)cc2)n1-c1ccc(Cl)cc1	-19.4	55.4	99.7*	62.3	i	0.27
O=S(=O)(NCC1CC1)c1cccc(S(=O)(=O)N2CCCC2)c1	/	105.9	-5.3	93.5	i	-1.1
Cc1cc(=O)oc2cc(OCC(=O)OCC(=O)Nc3ccccc3C(C)C)ccc12	60.0*	86.5	-9.1	83.4	i	-0.48
Cc1ccc(S(=O)(=O)N(C)c2c(C)ccc(S(=O)(=O)NC(C)(C)C)c2C)cc1	-70.6	/	98.9*	/	i	/
Cc1cccc(NS(=O)(=O)c2cc(C(=O)N3CCc4ccccc4C3)ccc2Cl)c1C	-29.2	54.1	97.0*	64.4	i	-0.37
Cc1cc(/C=C(\C#N)C(=O)Nc2ccc(Cl)cc2)c(C)n1-c1ccc(N2CCOCC2)c([N+](=O)[O-])c1	50.0	77.5	100.1*	66.1	i	-0.17
O=c1[nH]nc(Cc2ccc(-c3ccc(Cl)cc3)o2)c2ccccc12	-54.2	94.2	5.8	90.7	i	0
FC(F)(F)c1nnc2c(Sc3ccc(Cl)cc3)nc3ccccc3n12	-20.7	5.5	-1.4	2.8*	i	-0.6
CCCCN(CC)CCCNC(=O)C1CCN(c2ncnc3c2sc2cccc(F)c23)CC1	-7.1	/	100.1*	/	i	-0.4
Cc1ccc(/C=C2/NC(=O)N(Cc3ccccc3F)C2=O)s1	-183.3	/	-6.5	/	+	1.76
Cc1c(Nc2cc(Cl)c3nonc3c2[N+](=O)[O-])c(=O)n(-c2ccccc2)n1C	100.0*	/	79.0*	/	+	0.23
COc1ccc(Nc2nc(NC(C)(C)C)nc(N3CCCC3)n2)c(OC)c1	-242.9	76.3	95.8*	69.3	i	-0.03
CC1CCN(c2c(NCc3ccc(C(=O)N4CCc5ccccc54)cc3)c(=O)c2=O)CC1	/	20.7	2.0	18.9	+	1.5
CN(C)CCNC(=O)c1ccc2c(c1)N(Cc1ccc(F)cc1)CCS2	/	29.4	99.8*	32.4	i	-2.21
CCCc1nnc(NC(=O)CCC(=O)N2CCN(c3ccccn3)CC2)s1	28.6	108.3	-6.8	114.2	i	/
CS(=O)(=O)N(CC(=O)NCC1CCCO1)c1cccc([N+](=O)[O-])c1 (centres undefined)	-40.0	/	5.4	/	i	/
COC(=O)COc1cc(OCC(=O)OC)c2c(C)c(Cl)c(=O)oc2c1	18.5	97.8	50.8*	95.0	i	0.48
O=C1CCC(=O)N1CCC(c1ccc(F)cc1)c1ccco1 (centres undefined)	-281.8	101.3	2.0	95.9	i	/
Cc1ccc(NC(=O)c2ccc(NCc3ccco3)c([N+](=O)[O-])c2)cc1Cl	/	87.8	-0.8	84.8	+	-0.1
CCCN(CCC)CCCNC(=O)CC(C(=O)N1CCc2ccccc21)n1ccnc1 (centres undefined)	7.7	90.6	0.8	90.3	i	0.54
FC(F)(F)c1cccc(Cc2noc(CN3CCCC3)n2)c1	/	/	-1.8	/	i	0.23
COc1ccccc1NC(=O)/C(=C/c1cccs1)NC(=O)c1ccco1	/	/	/	/	/	0.25
SMILES	INS promoter inh	HCT116 PTEN-null	L major viab	bCat KO growth	Autophagy HCS	Ins promoter up
Cc1ccc(N(C(=O)NC2CCCCC2)C2=NCCCCC2)cc1	/	99.9	32.6	90.8	i	-0.19
Cc1ccc2nc(SCC(=O)c3ccc(Cl)s3)[nH]c2c1	-42.9	94.3	16.5	103.0	i	-0.1
O=C(c1cc(N2C(=O)C3C4CCC(C4)C3C2=O)ccc1Cl)N1CCN(c2ccccc2F)CC1 (centres undefined)	-27.0	85.6	75.1*	85.3	i	0.19
Clc1cccc(COn2c(-c3ccc(Cl)cc3Cl)nc3ncccc32)c1	-32.1	56.4	100.0*	66.2	i	0.71
O=C(CN1CCOCC1)Nc1ncc(Br)cc1Br	/	97.9	-3.4	88.4	i	0.76
CCNc1ccccc(C(=O)/C=C/c2ccc3c(c2)OCO3)c1=O	17.1	85.3	63.4*	94.2	i	0.36
CCS(=O)(=O)N1Cc2ccccc2CC1C(=O)Nc1nnc(SCc2c(Cl)cccc2Cl)s1 (centres undefined)	24.3	94.3	81.0*	92.5	i	-0.73
CC(C)N(C)NC(=S)Nc1ccccc1	45.5	99.1	62.5*	102.3	i	0.01
CC1CCC(C(C)C)C2=C1C(C#N)(C#N)C(C#N)(C#N)C(c1ccccc1)N2 (centres undefined)	-27.0	87.2	99.7*	81.7	i	0.31
N#Cc1nc(-c2ccco2)oc1NCCc1ccccc1	-12.5	102.8	5.2	124.9	i	0.14
NNc1ncnc2scc(-c3ccc(Cl)cc3)c12	/	8.5	68.3*	14.0	i	-0.03
Cc1c(Br)c([N+](=O)[O-])nn1CC(=O)NCCc1c[nH]c2ccccc12	/	/	68.7*	/	i	-0.24
Cc1cc([N+](=O)[O-])ccc1-c1ccc(/C=N/NC(=O)Cc2ccccc2)o1	-12.9	61.6	8.7	67.5	i	0.23
Brc1ccc(CSc2nnc3ccccn23)cc1	0.0	/	-6.3	/	i	-0.53
CCOC(=O)Nc1ccc2c(c1)N(C(=O)CCN1CCOCC1)c1ccccc1S2	-13.5	87.8	-2.1	96.5	i	-0.21
N/C(Cc1ccc([N+](=O)[O-])cc1)=N\OC(=O)c1ccccc1F	/	/	-1.2	/	i	0.23
Clc1cnc(N/N=C/c2ccco2)c(Cl)c1	31.0	97.5	67.3*	92.0	i	0.56
O=S(=O)(c1ccc(NC(=S)Nc2ccccc2)cc1)N1CCOCC1	28.6	94.9	1.1	97.6	i	0.34
CC(=O)C1=C(C)Nc2ncnn2C1c1ccccc1OCc1ccccc1 (centres undefined)	33.3	100.0	61.4*	93.6	i	-0.13
COc1ccccc1/C=N/OC(=O)c1ccc(C)cc1	/	/	-4.1	/	i	1.05
Cn1c(=O)oc2cc(S(=O)(=O)Nc3ccc4c(c3)OCO4)ccc21	18.2	82.1	66.1*	73.7	i	0.22
Cc1ccc2c(Cn3cc(C(F)(F)F)cc(Cl)c3=O)cc(=O)oc2c1	-11.1	95.2	52.5*	95.7	i	-0.52
CCN1CCN(Cc2c(O)ccc3c2O/C(=C\C=C\c2ccccc2)C3=O)CC1	0.0	62.3	96.4*	62.8	i	0.33
CCn1c(SCC(=O)Nc2nc(C)c(C)s2)nc2cccnc21	-5.6	92.8	91.6*	101.4	i	/
CN1CCc2c(sc(NC(=O)c3cc4cc([N+](=O)[O-])ccc4s3)c2C(N)=O)C1	-241.7	/	100.5*	/	+	?
